Screening results from PubChem.
HEK293 tox – cytotoxicity counter-screen for GLP-1 receptor inverse agonists | actives 0.13% (n = 410,000) | Potency, µM (top dose mostly 38.3 µM), for the others: top-dose activity change, negative = inhibition, actives largely listed as inhibitors | HEK293 cAMP-luciferase reporter cells, luminescence, 24 h;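 note: loss of luciferase light is scored as toxicity; % is set by controls: 0 for no effect and ±100 for the full control effect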
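Cells in DMEM/10% Nu serum/1% pen-strep, 1536-well format. Pre-incubated 12 h, dosed with 23 nL compound, incubated a further 24 h. Luciferase detection, 12 min at room temp, luminescence.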
ClpP mod – qHTS Assay for Activators of ClpP; actives 1.9% (n = 340,000); Potency, µM (doses to about 57.5 µM), without a hit: top-dose activity change, negative = active; ATP-dependent Clp protease proteolytic subunit (Bacillus subtilis (strain 168)), P80244; purified B. subtilis ClpP, FRET peptide cleavage, 20 min; active = well fitted falling curve with a large enough effect; inconclusive = small, poorly fitted or top-dose-only effect; inactive = no such curve, though single readings can be large or run the other way; note: the source files actives as falling curves though it sought activators and does not explain the sign; nearly all actives have a fitted effect of over 65% in size
Target sequence (P80244 whole entry, looked up): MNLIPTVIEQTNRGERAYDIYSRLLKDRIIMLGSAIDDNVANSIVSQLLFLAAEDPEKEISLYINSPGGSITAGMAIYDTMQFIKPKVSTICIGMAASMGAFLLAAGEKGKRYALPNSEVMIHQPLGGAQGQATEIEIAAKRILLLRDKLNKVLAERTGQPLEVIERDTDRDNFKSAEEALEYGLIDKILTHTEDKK
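Buffer: 100 mM Tris/HCl pH8, 100 mM KCl, 0.05% low protease BSA, 2.5% glycerol, 0.01% Tween-20. ClpP 10 microg/mL final; 20 min RT; delta FRET normalized to ADEP and DMSO controls.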
GLP-1R agonist – agonists of human GLP-1 receptor. P43220. HEK293 GLP-1R CRE-luciferase, luminescence, 4-6 h; cells express a hypersensitive GLP-1R form. Potency, µM (titrated, usually from 45.6 µM), for the others: at the highest dose activation, usual class: activators. actives 0.007% (n = 380,000). AID 624172; note: % of control where 0% means no effect
Target sequence (P43220 whole entry, looked up): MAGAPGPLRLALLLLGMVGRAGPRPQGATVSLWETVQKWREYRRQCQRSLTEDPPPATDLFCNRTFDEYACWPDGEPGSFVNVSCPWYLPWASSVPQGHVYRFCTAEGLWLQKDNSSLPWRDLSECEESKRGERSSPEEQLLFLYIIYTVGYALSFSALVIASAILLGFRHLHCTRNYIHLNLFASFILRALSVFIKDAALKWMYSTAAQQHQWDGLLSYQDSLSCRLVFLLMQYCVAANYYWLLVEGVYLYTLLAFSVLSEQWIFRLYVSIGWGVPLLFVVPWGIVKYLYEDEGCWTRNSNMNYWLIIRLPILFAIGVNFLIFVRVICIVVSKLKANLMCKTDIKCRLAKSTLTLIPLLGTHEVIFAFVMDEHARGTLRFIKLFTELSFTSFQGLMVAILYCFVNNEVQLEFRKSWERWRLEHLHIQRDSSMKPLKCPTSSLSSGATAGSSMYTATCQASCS
GLP1R inv ag – GLP-1 receptor (human) inverse agonism; P43220; actives 1.6% (n = 410,000); HEK293 GLP-1R CRE-luciferase, luminescence, 24 h; GLP-1R form is constitutively active; Potency, µM (series often up to 38.3 µM), inactives show top-dose activity change, negative = inhibition, most hits filed as inhibitors; note: % is set by controls: 0 for no effect and ±100 for the full control effect; nearly all actives have a fitted effect of over 55% in size
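Using stably transfected HEK293 (constitutively active GLP-1R, cAMP-luciferase reporter), compounds were incubated 24 hr and luciferase measured by luminescence.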
The depositor's hits bear a star; ? = inconclusive; . = no result given; [ ] = remark or other dose. Rows were chosen to be rich in hits. Some 3.2% of all compounds tested hit in one or more screens of this group. Unless noted, calls come from the whole dose curve; as a rule, active = well fitted curve in the direction sought with a large enough effect; inconclusive = small, poorly fitted or top-dose-only effect, or another doubt; inactive = no such curve, though single readings can be large; an effect the other way counts as inactive or inconclusive. Potency is the fitted concentration of half-maximal effect.

SMILES	HEK293 tox	ClpP mod	GLP-1R agonist	GLP1R inv ag
O=C(NCCc1ccc(F)cc1)Nc1ccc([N+](=O)[O-])cc1	-21%	0%	-3%	4µM*
COc1cc2c(cc1OC)C(COc1ccc3c(C)cc(=O)oc3c1)N(C(=O)CC(C)C)CC2 (stereo not drawn)	-16%	-7%	.	25%
COC(=O)C(c1ccccc1)C(CC(=O)c1ccccc1)c1ccccc1 (stereo not drawn)	-2%	0%	-1%	7%
CC(NS(=O)(=O)OCC(Cl)(Cl)Cl)c1ccc(C(C)(C)C)cc1 (stereo not drawn)	?	-3%	-7%	5.6µM*
Nc1ncc(S(=O)(=O)NCc2ccccc2)cn1	-3%	-9%	.	3%
Cc1cc(=O)oc2c(CN(CC(C)C)CC(C)C)c(O)ccc12	137%	4%	-6%	1%
O=[N+]([O-])c1cc(S(=O)(=O)Oc2ccccc2)ccc1Cl	?	35µM*	-24%	?
CCCCOC(=O)c1cccc(NC(=O)c2cc3ccccc3o2)c1	15%	?	.	-79%
CCn1c(C)cc2c(c1=O)C(c1ccncc1)C(C#N)=C(N)O2 (stereo not drawn)	-7%	-1%	5%	9%
COc1ccc2c(CNC3CCCCCC3)c(C(=O)O)n(Cc3ccccc3F)c2c1	-14%	?	.	-19%
CC(C)Cn1c(-c2ccccc2)nc2ccccc2c1=O	-6%	2%	7%	2.8µM*
CCn1c(SCC(=O)Nc2oc(-c3ccccc3)c(-c3ccccc3)c2C#N)nnc1-c1ccco1	31%	-7%	-10%	?
Cc1ccc(C)c(Nc2nc3nonc3nc2Nc2cccc(C)c2C)c1	?	-2%	.	?
O=C(Nc1c(C(=O)O)[nH]c2ccccc12)NC1CCCCC1	14%	7.9µM*	9%	2%
S=C(NCc1ccc(Cl)cc1)NC1CCN(Cc2ccccc2)CC1	?	.	6%	3.5µM*
CCOc1ccc(CCNC(=O)Nc2cccc(OC)c2)cc1OCC	-18%	1%	-3%	11µM*
CC(C)CCNC(=O)C(c1ccc(O)cc1)N(Cc1cccs1)C(=O)C1COc2ccccc2O1 (stereo not drawn)	?	1%	-21%	11µM*
Cc1cccc(S(=O)(=O)N(CC(=O)Nc2ccccc2C)Cc2ccco2)c1	-16%	-1%	0%	8.9µM*
CN(CC(=O)Nc1c(Cl)cccc1Cl)C(=O)c1cc(-c2cccs2)nn1-c1ccccc1	-24%	-23%	-5%	?
COc1ccc(C)cc1NC(=O)CSc1nc(=O)n(Cc2ccccn2)c2c1CCC2	-11%	-4%	.	2%
CCCCn1c(N)c(N(CCC(C)C)C(=O)c2ccccc2-n2cnnn2)c(=O)[nH]c1=O	6%	28µM*	3%	-1%
O=C(c1ccc(Cl)cc1)N1CCC(C(=O)N2CCCc3ccccc32)CC1	-22%	32µM*	-6%	-36%
O=C(COc1ccc(/C=N/NS(=O)(=O)c2ccccc2)cc1)Nc1cccc(Cl)c1	-16%	1%	0%	10µM*
CCOC(=O)C(=NCC1CCCO1)NNc1cc(Cl)ccc1Cl (stereo not drawn)	5%	.	20%	11µM*
N#CCCn1cc(/C=C2\NC(=S)N(c3ccccc3)C2=O)c(-c2ccc(-c3ccccc3)cc2)n1	1%	.	1%	7.9µM*
SMILES	HEK293 tox	ClpP mod	GLP-1R agonist	GLP1R inv ag
COc1ccc(CNC(=O)/C=C/c2cc3c(cc2Br)OCO3)cc1	-25%	25µM*	-21%	-22%
Cc1cc(C)cc(-n2ccn(CC(=O)Nc3cc(C)ccc3C)c(=O)c2=O)c1	7%	-1%	.	10%
CCn1c2ccccc2c2cc(N)ccc21	-21%	?	-9%	?
CCOC(=O)c1cccc(Nc2ncnc3ccc(C)cc23)c1	-16%	?	4%	11µM*
COC(=O)c1cc2oc3ccccc3c2n1Cc1nc(-c2ccc(OC)cc2)oc1C	3%	-5%	.	-4%
Cc1ccc(CCNC(=O)c2ccc(CNS(=O)(=O)c3ccc(F)cc3)cc2)cc1	0%	6%	.	-24%
C=CCOC(=O)C1=C(C)NC(C)=C(C(=O)OCC=C)C1/C=C/c1ccccc1	-26%	?	3%	5µM*
O=C(CCC(=O)N1CCOc2ccccc21)NCc1cccs1	-3%	-2%	.	10%
S=C1SCN(Cc2ccco2)CN1Cc1ccco1	?	.	0%	5.6µM*
CN1CCN(S(=O)(=O)c2ccc(Cl)cc2)CC1	-9%	-1%	-6%	1%
CCCOc1ccc(NC(=O)CC2C(=O)N(CC)C(=S)N2CCCN2CCN(Cc3ccccc3)CC2)cc1 (stereo not drawn)	?	-1%	-3%	7.1µM*
S=C(Nc1ccc(Cl)cc1)NC1CCCCC1	?	.	12%	10µM*
CCCc1cc(=O)oc2cc(C)cc(OCC(=O)O)c12	1%	16µM*	0%	10%
CC(C)C(=O)Nc1ccc(/C=C2\C=Cc3ccccc32)cc1	.	0%	.	.
Oc1ccccc1CNCCCNCc1ccccc1O	?	-1%	-3%	8.9µM*
COc1cc(-c2nc(-c3ccccc3)c(-c3cccs3)[nH]2)cc(OC)c1O	-23%	28µM*	-9%	?
COc1ccc2c(Sc3ccccc3)c(C(=O)NCC(C)c3ccccc3)[nH]c2c1 (stereo not drawn)	-1%	-9%	.	5%
CC(C)c1ccc(CN(Cc2ccco2)c2cnc(S(C)(=O)=O)nc2C(=O)Nc2ccccc2)cc1	0%	-5%	.	5µM*
COc1ccccc1C(=O)NCC(c1cccs1)N1CCc2ccccc21 (stereo not drawn)	0%	-5%	-4%	10µM*
O=C(CN1CCCC1)N1c2ccccc2Sc2ccccc21	-3%	-4%	-4%	-3%
Cc1cc(N2CCN(c3ccc(F)cc3)CC2)n2cnnc2n1	-4%	2%	.	6%
O=C1C(=O)c2cccnc2-c2ncccc21	?	1%	-13%	?
COc1ccc(OCCCC(=O)Nc2cc(S(=O)(=O)N3CCCCC3)ccc2OC)cc1	3%	-1%	4%	-38%
OC(COC(c1ccc(Cl)cc1)c1ccc(Cl)cc1)CN1CCc2ccccc2C1 (stereo not drawn)	?	.	7%	5µM*
NC(=O)c1sc2nc(N3CCOCC3)c3c(c2c1N)CCCC3	13%	16µM*	18%	159%
COC(=O)Cn1c(=NC(=O)c2cc(OC)cc(OC)c2)sc2cc(OC)ccc21	-10%	28µM*	2%	3%
CCOc1ccc2nc(N/C(N)=N/C(=S)Nc3ccc(C)c(C)c3)nc(C)c2c1	-3%[1.53 µM]	25µM*	1%	-9%
CCS(=O)(=O)Nc1ccccc1C(N)=O	6%	.	0%	-5%
